Screening data: PubChem BioAssay, several laboratories
IDE act: boosts human insulin-degrading enzyme activity in HEK cells. P14735. FAbeta-B cleavage, fluorescence polarization; 0% vehicle, 100% cell-free pure enzyme wells. activation, % at 5.96 µM. 0.073% of 340,000 active;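 active means activation above the mean of all tested compounds plus 3 SD, set per screening campaign, cut at about 17% in these data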
TPT1 inh: C. albicans TPT1 enzyme inhibition | recombinant caTPT1, FP RNA substrate dephosphorylation | inhibition, % at 5 µM | 0.81% of 300,000 active | AID 1962;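 active means inhibition above the mean of all tested compounds plus 3 SD, set per screening campaign, cut at about 24% in these data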
HNF4A DNA FP: change in binding of human HNF4 alpha to DNA. P41235. HNF4a-FITC DNA binding, fluorescence polarization, 1 h. activity change, % at 10 µM. 0.3% of 360,000 active. AID 1224865; in the data active means activity change above about 30%, passing the limit was not always enough
CRFBP-R2 agonist: agonists of human CRF-binding protein/CRF-R2 receptor complex | HEK293 CRF-R2/CRF-BP, calcium dye fluorescence (FLIPR); percent of saturating CRF peptide response | activation, % at 13.2 µM | 0.46% of 350,000 active;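 active means activation of at least 50%, plus an integration ratio under a set limit after plate pattern correction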
IDE cell inh: cellular human IDE inhibition; P14735; AID 434962; inhibition, % at 5.59 µM; HEK cells, FAbetaB cleavage, fluorescence polarization; 0.41% of 320,000 active;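 active means percent inhibition above the average of all tested compounds plus 3 SD, set per screening campaign, cut at about 16% in these data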;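 further: IDE supplied by intact live HEK cells; FP after avidin binding of uncleaved biotin substrate so inhibition keeps polarization high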
caTPT1 confirm: confirmation of Candida albicans TPT1 inhibitors; shares compounds with TPT1 inh; recombinant caTPT1, fluorescence polarization, RNase T1 coupled; inhibition, % at 5 µM; 74% of 2,400 active; AID 2149;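 active means inhibition above the primary screen limit, the mean inhibition of all tested compounds plus 3 SD, cut at about 25% in these data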
RNase T1 inh: blocks Aspergillus oryzae RNase T1, a TPT1 counter-screen. inhibition, % at 5 µM. shares compounds with TPT1 inh. 83% of 2,400 active. AID 2153. RNase T1 cleavage, fluorescence polarization, 1536-well;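 active means inhibition above the solvent-only control well mean plus 3 SD, limit set per screening run, cut at about 23% in these data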;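 further: inhibitors block cleavage so intact labeled substrate keeps polarization high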
Target sequence (P00651 whole entry, looked up): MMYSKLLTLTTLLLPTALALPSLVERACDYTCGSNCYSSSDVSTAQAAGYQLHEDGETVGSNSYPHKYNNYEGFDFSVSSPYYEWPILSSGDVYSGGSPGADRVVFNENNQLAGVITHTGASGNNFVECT
A number is an active result; - = inactive; . = no result shown. Shown are actives, neighbours in structure and some others; about 1.4% of the full set was active somewhere.

SMILES	IDE act	TPT1 inh	HNF4A DNA FP	CRFBP-R2 agonist	IDE cell inh	caTPT1 confirm	RNase T1 inh
Cc1ccc(C2C(C#N)=C(N)SC(N)=C2C#N)c(C)c1	-	151.8	-	133.0	-	78.8	89.9
COC(=O)[C@@]12C[C@@H](CC(=O)N3CCOCC3)C(=O)N(Cc3ccco3)C1=CCC(C)(C)C2	.	.	-	.	.	.	.
N#C/C(=C\c1coc2ccc(O)cc2c1=O)C(=O)Nc1nc2ccccc2s1	-	28.4	-	235.4	-	92.8	89.5
COc1nn(-c2nc(-c3ccccc3)cc(C(F)(F)F)n2)cc1[N+](=O)[O-]	-	55	-	-	-	-	-
Cc1cc(C(C)(C)C)c(OC(=O)[C@@H]2OC(c3ccccc3)=C[C@H]2c2ccccc2)c(C(C)(C)C)c1	-	.	-	-	-	.	.
COc1cccc(C(=O)NC(=O)Nc2cc(C)on2)c1	-	27.1	-	-	-	-	-
CCN1C(=O)S/C(=C\c2ccc(N3CCOCC3)cc2C)C1=O	-	39	-	-	-	55	69
COc1ccc(N(C(=O)c2cccnc2)S(=O)(=O)c2cccc([N+](=O)[O-])c2)cc1	-	67.7	-	-	-	-	-
O=C(CCCC(=O)OCC(=O)c1ccc(Cl)cc1)NC1CCCCC1	-	-	-	-	-	.	.
Cc1ccc([C@H]2N[C@]3(CCCN(Cc4ccco4)C3=O)[C@H]3C(=O)N(C)C(=O)[C@@H]23)cc1	.	.	-	-	.	.	.
NS(=O)(=O)c1cc2c(cc1Cl)NC(Cc1ccccc1)NS2(=O)=O (configuration not stated)	-	43	-	-	-	-	-
COc1ccc(-c2nnc3ccc(SCC(=O)Nc4nccs4)nn23)cc1OC	-	-	-	-	-	.	.
O=C(CCCCl)NC1=NN(c2ccccc2)C(=O)C1	-	35	-	-	-	-	-
CC[n+]1c(/C=C/C=C/N(C(C)=O)c2ccccc2)sc2ccccc21	-	64	-	157	-	68	74
Cc1cc(N2CCOCC2)ccc1/C=C1\SC(=O)N(C(C)C)C1=O	-	37	-	-	-	52	64
CCN1CCc2nc(NC(=O)c3ccc4c(c3)OCCO4)sc2C1	-	35.7	-	-	-	-	28.2
O=c1oc(/C=C/c2ccc([N+](=O)[O-])s2)nc2ccccc12	-	60	-	-	-	59	70
CC(C)NC(=O)N(C)C[C@@H]1OCc2cnnn2CCCC(=O)N([C@H](C)CO)C[C@@H]1C	.	.	-	-	.	.	.
NC(=O)CC(NC(=O)Cc1cccc2ccccc12)c1ccc(NC2CCN(Cc3ccccc3)CC2)c([N+](=O)[O-])c1 (configuration not stated)	-	26	-	-	-	29	40
CC(=O)COc1cc2c(-c3cc4ccccc4o3)cc(=O)oc2cc1C	-	-	-	-	-	.	.
COc1ccc(N/C=C\C(=O)c2ccc(Br)cc2)cc1OC	-	33.6	-	-	-	50.0	60.0
CC(=O)C1=NOC(CNc2ncc(C(F)(F)F)cc2Cl)C1 (configuration not stated)	-	143	-	-	-	-	-
N=C1S/C(=C\c2ccc(-c3cccc(Cl)c3)o2)C(=O)N1c1nccs1	-	29	-	-	-	32	35
CCOC(=O)c1sc2cc([N+](=O)[O-])cc(SCC(=O)OC)c2c1N	-	29	-	-	-	35	49
Cc1cc(N/N=C/c2c[nH]c3ccccc23)c2ccccc2n1	-	-	-	-	-	.	.
c1csc(-c2ccn[nH]2)c1	-	-	-	-	-	.	.
Cc1cc(=O)[nH]c(SCC(=O)c2ccccc2)c1C#N	-	51	-	-	-	31	45
COc1ccc(N(C(=O)c2ccncc2)S(=O)(=O)c2cccc([N+](=O)[O-])c2)cc1	-	-	-	-	-	.	.
O=C(N/N=C\c1cn(-c2ccccc2)nc1-c1ccccc1)c1ccc2c(c1)OCO2	-	-	-	-	-	.	.
CCCCN(C)C(=O)c1ccc(Nc2nc(C(N)COCc3ccccc3)cs2)nc1 (configuration not stated)	.	.	-	.	.	.	.
